Each sequence was assayed on THRa homodimer (NR concentration 90 nM) (assay: PBM binding z-score (relative to random genomic background probes); higher = stronger binding; sequences stand for … in GC…GCGATTGACAGCGTAGAATGAAGG).
Method in brief: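 Antibodies against each partner of ligand-free nuclear receptor dimers (one per run) detected binding on custom Agilent 4×180K protein-binding microarrays after 1 h incubation. The double-stranded probes had 34-nt variable regions carrying direct-repeat seeds, single-nucleotide variants, half-site ablations and random human genomic background sequences. Binding z-scores, from regression-normalized fluorescence, use the random background probes as reference.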

Sequence	PBM binding z-score
ATATGTAGGTTATCGGGTCATTCAGTTTGCGCAT	3.19
TAGCCTAGGTCATGCGGGCTAGTATAGTGTCGGC	0.88
TTACCAAGGTGAAGTTCGTTGATCCCTCTGTAGA	0.676
TCAGACAGGTGAACGTAACTCAGGTACGCAGTCG	0.264
CCAGACAGGTGAGAAGGTAACTCATCCTCGATTA	0.345
TCTATTAGTTGATTAGGGCCACCGAAACAGCGGA	0.613
CCTTACGGGTCAAAGTTATAGCACGGGTGGTACG	-0.124
CCTAGCAGGCCAATCTGGGTCACTCACGGCTTGA	0.637
CCGAGTAGGTTTTGGGGCATTCAGGCAACGGTGA	0.467
TAGCCTAGGTCATGGGGCCAGTATAGTACGCATC	1.43
CCGATTAGGTTATGGGGCATTCAGGCAACGGTGA	0.572
CGAACGAGCGCATGAGTTGATAGCAAATGCCGAT	-0.891
CGTCCAAGGTCATAGGAGGTCTGTGAAGACAGAT	2.24
CGTCCAAGGTCATAGGATGTCAGTGAAGACAGAT	2.46
ACTAGCAGGCCAAGGGTCACTCATGATTAGTCCG	0.0224
CCTCTTAGTTGACCATAAGGGCAACCGAAGCTCG	1.59
ATATGTAGGTTACATCCGGGGCATTCAGGCTATG	0.704
CCTAGCAGGCCAATCTGGGCCACTCAAGGCTTGA	-0.893
CGTCCTAGGTCAAGGTCAGTGAAAGAGACTCGAA	2.95
GGAACGAGGGCAAGTTGGTAGCAGAGTTTGATGG	0.26
ACAGACAGGTGAGTGAAGGTTACTCAGCTGGACG	-0.671
ACTTACGGGTCAACGAGGTGATAGCACGCGTATA	0.952
